JMJD2A Tudor – qHTS Assay for Inhibitors of JMJD2A-Tudor Domain; Lysine-specific demethylase 4A (Homo sapiens), O75164; AlphaScreen JMJD2A-Tudor / H3K4me3 peptide binding; Potency, µM (series often up to 114 µM), inactives show top-dose activity change, negative = inhibition, actives largely listed as inhibitors; 390,000 tested, 4.4% active; note: potency is the fitted concentration of half-maximal effect; % is set by controls: 0 for no effect and ±100 for the full control effect; nearly all actives have a fitted effect of over 50% in size
BAZ2B inh – qHTS Assay for Inhibitors of BAZ2B | AlphaScreen BAZ2B-H3K14Ac peptide displacement | Potency, µM (top dose mostly 114 µM), for the others: at the highest dose activity change, negative = inhibition, actives largely listed as inhibitors | 360,000 tested, 4.4% active; note: potency is the fitted concentration of half-maximal effect; % is set by controls: 0 for no effect and ±100 for the full control effect; nearly all actives have a fitted effect of over 60% in size
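Complex of BAZ2B and biotin-H3K14Ac (50 nM apiece) forms over 30 min at RT, then faces library compounds up to 110 uM for another 30 min; AlphaScreen beads added, 20 min dark incubation, luminescence read.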
Six1-Eya2 blk – qHTS Assay for Inhibitors of the Six1/Eya2 Interaction. Homeobox protein SIX1 (Homo sapiens) + Protein phosphatase EYA2 (Homo sapiens), …. AlphaScreen GST-Six1/His-Eya2 binding, biochemical; hits give low values. 360,000 tested, 0.56% active. activity change, % (concentration not given with the values); in the data active = activity change below about -65%; inconclusive = mostly about -30% to -63%; note: % is set by controls: 0 for no effect and ±100 for the full control effect
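GST-Six1 + His-Eya2 (5X stock: 250/500 nM); Tris pH 8.0, 300 mM NaCl, 0.05% BSA, 0.02% Tween 20; GSH donor/Ni acceptor beads; 1 h 37 °C dark; AlphaScreen readout.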
CtBP-E1A blk – qHTS Assay for Inhibitors of the CtBP/E1A Interaction | CtBP / adenovirus E1A interaction (AlphaScreen) | AlphaScreen GST-E1A/His-CtBP binding, 1536-well; hits give low values | activity change, % (no concentration beside the values) | 340,000 tested, 0.49% active | AID 651724, 2012; in the data active = activity change below about -65%; inconclusive = mostly about -30% to -63%; note: % is set by controls: 0 for no effect and ±100 for the full control effect
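Protein mix (5X: 125 nM each GST-E1A, His-CtBP) was incubated with pinned compound 2 h at 37 deg C in dark, in 50 mM Tris pH 8.0 buffer with 300 mM NaCl. Glutathione donor and nickel acceptor beads followed; AlphaScreen signal read after 1 h.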
G9a block – qHTS Assay for Inhibitors of Histone Lysine Methyltransferase G9a; Histone-lysine N-methyltransferase EHMT2 (Homo sapiens), Q96KQ7; G9a H3K9 monomethylation, AlphaScreen, 2 h; Potency, µM (highest dose often 102 µM), without a hit: at the highest dose activity, negative = inhibition, actives largely listed as inhibitors; 350,000 tested, 8.8% active; AID 504332, 2011; note: potency is the fitted concentration of half-maximal effect; % is set by controls: 0 for no effect and ±100 for the full control effect; nearly all actives have a fitted effect of over 75% in size
Target sequence (Q96KQ7 913-1193 limits assumed): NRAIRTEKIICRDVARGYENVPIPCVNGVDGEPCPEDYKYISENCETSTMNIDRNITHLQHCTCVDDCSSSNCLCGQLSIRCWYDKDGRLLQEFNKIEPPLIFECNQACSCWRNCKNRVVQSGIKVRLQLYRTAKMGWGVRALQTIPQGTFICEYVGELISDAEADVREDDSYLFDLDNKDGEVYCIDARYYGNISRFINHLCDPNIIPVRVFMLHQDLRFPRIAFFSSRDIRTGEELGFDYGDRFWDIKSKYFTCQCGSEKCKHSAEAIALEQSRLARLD
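Readings reflect AlphaScreen signal from monomethyl-H3K9 antibody detection. HMT at 20 nM; substrate b-H3K9 500 nM; cofactor SAM 20 uM; 2 h RT reaction; compounds tested as titrations in qHTS with 15 min preincubation.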
HP1b binding inh – HTS for Inhibitors of HP1-beta Chromodomain Interactions with Methylated Histone Tails | Chromobox protein homolog 1 (Homo sapiens), P83916 | AlphaScreen HP1-beta / biotin-H3K9me3 peptide binding | Potency, µM (titrated, usually from 114 µM), without a hit: at the highest dose activity change, negative = inhibition, actives largely listed as inhibitors | 390,000 tested, 0.56% active | AID 540317, 2011; note: potency is the fitted concentration of half-maximal effect; nearly all actives have a fitted effect of over 70% in size
Target sequence (P83916 whole entry, looked up): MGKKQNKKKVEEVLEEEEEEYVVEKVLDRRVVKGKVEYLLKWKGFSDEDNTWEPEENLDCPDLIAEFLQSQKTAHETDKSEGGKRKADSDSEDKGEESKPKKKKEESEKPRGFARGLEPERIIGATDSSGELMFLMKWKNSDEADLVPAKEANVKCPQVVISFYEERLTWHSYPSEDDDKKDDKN
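HP1-beta protein (50 nM final) preincubated 30 min at room temperature with biotinylated H3(1-18)K9me3 peptide (50 nM) in PBS pH 7.4, 0.01% Tween-20, then compound added for 30 min. AlphaScreen streptavidin donor/nickel chelate acceptor beads (10 ug/mL final), 30 min dark, luminescence read.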
The depositor's hits bear a star; ? = inconclusive; . = no result given; [ ] = another dose, or the depositor's remark. Hits are enriched below; roughly 10% of the tested compounds scored in any of these assays. Unless noted, calls come from the whole dose curve; as a rule, active = well fitted inhibition curve with a large enough effect; inconclusive = small, poorly fitted or top-dose-only effect; inactive = no such curve, though single readings can be large or run the other way.

SMILES	JMJD2A Tudor	BAZ2B inh	Six1-Eya2 blk	CtBP-E1A blk	G9a block	HP1b binding inh
O=C(OCC(=O)N1CCOCC1)c1cc2ccccc2oc1=O	-2.3%	4.7%	2.7	5.7	30.4%[12.7 µM]	29.4%
CSC1=C(C#N)C(c2ccccc2Cl)C(C(=O)c2cccs2)C(O)(C(F)(F)F)N1 (configuration not stated)	-26.5%	-4.8%	4.9	-3.8	?	17.5%
CCOC(=O)CSc1nc(-c2ccc(OC)cc2)ns1	26.8%[57.1 µM]	51.5%	23.2	13.4	5.01µM*	19.2%
CSc1ncc(CN2CCc3c([nH]c4ccccc34)C2c2cccc(C)n2)cn1 (configuration not stated)	?	?	-4.9	-19.9	?	5.3%
Cc1ccc(NC(=O)c2c(C)oc3ncnc(N4CCCCC4)c23)c(C)c1	-24.6%	-3.7%[57.1 µM]	.	.	-3.8%[59 µM]	-12.4%
Cc1ccc(/C=N/NC(=O)c2ccncc2)cc1	-12.3%	6.6%	7.2	6.5	.	30.7%
COc1ccccc1NC1=C(Cl)C(=O)N(C2CCCCC2)C1=O	?	?	-24.7	21.4	44.7µM*	-14.0%
O=C(CNCC1CCCO1)Nc1ccc([N+](=O)[O-])cc1C(=O)Nc1ccccc1F (configuration not stated)	0.0%[11.4 µM]	?	1.0	1.1	-37.2%	25.4%
Cc1ccc2c(c1)cc1c(=O)n(Cc3cccc(Cl)c3)nc(C)n12	8.7%	1.0%	.	.	12.9%[59 µM]	43.2%
Cc1cc(Br)ccc1NC(=S)Nc1cccc([N+](=O)[O-])c1	-35.2%	-0.6%	-12.5	3.5	44.7µM*	-18.9%
Cc1ccc(-c2onc(C)c2C)cc1S(=O)(=O)NC1CCC(C)CC1 (configuration not stated)	-3.6%	0.5%	.	.	-3.6%[59 µM]	18.4%
O=C(c1csnn1)N1CCC2(CC1)CCN(c1cccc(-c3ccccc3)c1)CC2	.	.	.	.	-2.8%[12.7 µM]	.
COc1ccc(-c2cc(-c3cc(OC)ccc3O)[nH]n2)cc1	28.2µM*	?	?	-21.9	-6.9%[59 µM]	?
COc1cc(NS(=O)(=O)c2ccc(NC(=S)NC(=O)c3sc4ccccc4c3Cl)cc2)nc(OC)n1	-33.1%	50.1µM*	-15.2	-28.7	?	?
CCc1nnc(NC(=O)CSCc2cc(=O)n3nc(C)sc3n2)s1	17.8µM*	-12.5%	7.5	4.2	47.5%	24.3%
COc1ccccc1N1CCN(C(=O)c2c(C)cc(=O)oc2C)CC1	-4.0%	-29.7%	6.2	1.2	-48.3%[12.7 µM]	31.3%
Cc1ccc(O)c(N)c1	-31.7%	-4.0%	0.7	-9.6	9.7%[0.501 µM]	3.8%
S=C(NCCc1ccccc1)Nc1ccc(Br)cn1	-4.7%	?	-2.4	-5.4	7.08µM*	11.1%
COc1ccc(N2CCN(C(=O)Cc3ccc(S(=O)(=O)N4CCOCC4)s3)CC2)cc1	44.7µM*	39.8µM*	3.0	4.8	44.7µM*	50.1µM*
COc1cccc(-n2ccnc2SCC(=O)Nc2ccccc2F)c1	?	25.1µM*	-14.1	-13.3	-46.1%	?
CCOC(=O)c1ccc(-n2c(CN(CC)CC)nc3ccc([N+](=O)[O-])cc3c2=O)cc1	?	.	5.8	0.0	10µM*	22.5%

High-throughput results deposited in PubChem BioAssay by National Center for Advancing Translational Sciences (NCATS).
